Experimental data as given in PubChem BioAssay.
Activity calls are given as the source filed them.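 The calls were made as follows: active = compounds whose cell count with miR-34 switched on is under 0.7 times the count with it off; inactive = the rest.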

Assay: sensitizers of A549 cells to miR-34 induction, primary screen, imaging, A549 dox-inducible miR-34, nuclei and caspase counts (AID 1347080); also: test concentration not given here
Details: A549 miR-34 inducible, Hoechst nuclei count, 48 h
[1] = stronger effect = lower value, cell number ratio, induced over uninduced
[2] = measured here: relative caspase fold change +Dox/-Dox
[3] = measured here: total cells with miR-34 induction, stronger effect = lower value
[4] = measured here: total cells without miR-34 induction

SMILES	fold change [1]	fold change [2]	cell count [3]	cell count [4]
CC(C)CCOc1ccc(NC(=S)Nc2ccc(OCCC(C)C)cc2)cc1	0.881 (inactive)	0.401	4560	5170
CCCCCCCCC#CCCCCCCCC(=O)c1nc2ncccc2o1	1.03 (inactive)	1.11	6180	5990
CC(=O)OC1=C(C)NC(C)=C(OC(C)=O)C1c1ccccc1[N+](=O)[O-]	0.849 (inactive)	1.01	3570	4210
NC(=O)CCC/C=C\C[C@@H]1[C@@H](/C=C/[C@@H](O)CCc2ccccc2)[C@H](O)C[C@@H]1O	0.961 (inactive)	1.58	6210	6460
CCCCC[C@H](O)/C=C/[C@@H]1[C@@H](C/C=C\CCCC(=O)N(CC)CC)[C@@H](O)C[C@H]1O	0.98 (inactive)	0.858	5500	5610
CCCCCCCCCCCC(=O)CC(=O)N[C@H]1CCOC1=O	1.1 (inactive)	1.72	6190	5610
CCCCCCCC/C=C\CCCCCCCC(=O)N[C@H](CO)Cc1ccc(O)cc1	1.03 (inactive)	1.33	6010	5860
O=C1N[C@@H]2[C@@H](O)[C@@H](O)[C@H](O)[C@@H](CO)N2C1=O	0.921 (inactive)	0.979	4980	5410
CCCCCCCC/C=C\CCCCCCCC(=O)NCC(=O)O	1.05 (inactive)	0.739	6150	5840
CCN(CC)C(=O)CCC/C=C\C[C@@H]1[C@@H](/C=C/[C@@H](O)CCc2ccccc2)[C@H](O)C[C@@H]1O	0.995 (inactive)	1.45	5990	6020
CCCCC/C=C\C/C=C\CCCCCCCC(=O)OC(CO)CO	0.978 (inactive)	0.884	5470	5600
O=C(O)CCC/C=C\C[C@@H]1[C@@H](CC[C@@H](O)CCc2cccc(C(F)(F)F)c2)[C@H](O)C[C@@H]1O	0.926 (inactive)	1.34	6330	6830
CCCCCCCC/C=C\CCCCCCCC(=O)N[C@@H](CO)C(=O)O	1.01 (inactive)	1.73	5230	5180
O=C(O)CCC/C=C\C[C@H]1[C@@H](/C=C/[C@@H](O)CCc2ccccc2)[C@H](O)C[C@@H]1O	0.9 (inactive)	0.837	5490	6100
CCCCC[C@H]1/C=C/[C@@H]2[C@@H](C/C=C\CCCC(=O)O1)[C@@H](O)C[C@H]2O	0.933 (inactive)	1	4270	4580
N[C@@H](Cc1ccc(O)c([N+](=O)[O-])c1)C(=O)O	0.943 (inactive)	1.05	5730	6080
CCCCC[C@H](O)/C=C/[C@@H]1[C@H]2C/C=C\CCCC(=O)O[C@H]2C[C@H]1O	0.977 (inactive)	1.29	5860	5990
CCCCCCCCCCCCCCOc1ccc(C(=O)O)o1	0.937 (inactive)	1	5650	6030
CCCCCCCCCCCCCCCCSC[C@H](COP(=O)([O-])OCC[N+](C)(C)C)NC(=O)CCCCCCCCCCCCCCC	1.04 (inactive)	0.778	6260	6010
CCCCC[C@H](O)/C=C/[C@@H]1[C@H]2C/C(=C\CCCC(=O)O)C[C@H]2C[C@H]1O	0.922 (inactive)	1.13	6140	6660

SMILES	fold change [1]	fold change [2]	cell count [3]	cell count [4]
CCCCCC(=O)CC[C@@H]1[C@@H](CCCCCCC(=O)O)[C@@H](O)C[C@H]1O	0.953 (inactive)	1.23	6140	6450
CCCCC[C@@H](O)/C=C/[C@H]1C(=O)C[C@H](O)[C@@H]1C/C=C\CCCC(=O)O	0.996 (inactive)	1.65	6010	6040
CCCCC[C@H](O)/C=C/[C@@H]1[C@@H](C/C=C\CCCC(=O)NC(CO)CO)[C@@H](O)C[C@H]1O	1.01 (inactive)	1.3	6050	5980
N=C(N)SCCC[C@H](N)C(=O)O	0.98 (inactive)	0.775	5850	5970
CCCCC[C@@](C)(O)/C=C/[C@H]1[C@H](O)CC(=O)[C@@H]1C/C=C\CCCC(=O)O	1.04 (inactive)	1.07	5770	5570
CCCCCC(=O)CC[C@@H]1[C@@H](C/C=C\CCCC(=O)OC(C)C)[C@@H](O)C[C@H]1O	0.977 (inactive)	1.56	6190	6330
O=C(O)CCCCCCC1C(=O)N(Cc2ccccc2)C(=O)N1NCC(O)C1CCCCC1 (stereo not given)	0.813 (inactive)	2.25	5360	6590
CCCCC/C=C\C/C=C\C/C=C\CCCCCCC(=O)OC	1.11 (inactive)	0.903	6440	5790
O=C(O)CCC/C=C\CC1C(=O)C[C@@H](O)[C@@H]1/C=C/[C@@H](O)COc1ccccc1 (stereo not given in full)	0.868 (inactive)	1.75	5400	6220
CCCCCCC[C@H](O)/C=C/[C@@H]1[C@@H](C/C=C\CCCC(=O)O)[C@@H](O)C[C@H]1O	0.945 (inactive)	1.5	6150	6520
CCCCCCCCCCCCCCCNC(=O)C1CCCCC1	1.13 (inactive)	0.274	6830	6070
O=C(/C=C/c1cccc(C(=O)NO)c1)NO	0.962 (inactive)	1.09	4750	4940
CCCCC[C@H](O)/C=C/[C@@H]1[C@@H](CCCCCCC(=O)O)[C@H](O)C[C@H]1O	0.962 (inactive)	1.22	6020	6250
COc1ccc2cc(C(C#N)OC(=O)CC3OC3c3ccccc3)ccc2c1 (stereo not given)	0.909 (inactive)	0.7	5490	6040
CC1CCN=C(N)C1 (stereo not given)	0.966 (inactive)	0.767	6190	6410
CCCCC[C@H](O)/C=C/[C@H]1C(=O)C[C@H](O)[C@@H]1CCCCCCC(=O)O	0.92 (inactive)	0.486	4900	5320
O=C(O)CCC/C=C\C[C@H]1C(=O)C=C[C@@H]1/C=C/[C@@H](O)COc1ccccc1	0.91 (inactive)	1.28	5700	6260
C/C(O)=C1\C(=O)[C@@H]2[C@H]3c4c[nH]c5cccc(c45)C[C@H]3C(C)(C)N2C1=O	1.02 (inactive)	0.893	2150	2100
O=C(O)c1c[nH]c2c(ccc3cccnc32)c1=O	0.93 (inactive)	0.866	5740	6180
CC(C)(C)C(=O)Nc1ccccc1	0.896 (inactive)	1.18	5080	5670

SMILES	fold change [1]	fold change [2]	cell count [3]	cell count [4]
CCCCC[C@H](O)/C=C/[C@@H]1[C@H](CCCCCCC(=O)O)[C@H](O)C[C@H]1O	0.963 (inactive)	1.17	6030	6260
CCCCC[C@](C)(O)/C=C/[C@H]1[C@H](O)CC(=O)[C@@H]1CCCCCCC(=O)O	1 (inactive)	1.58	5750	5720
CCCCC[C@H](O)/C=C/[C@@H]1c2cc(CCCCC(=O)O)n(-c3ccccc3)c2C[C@H]1O	0.958 (inactive)	1.14	6340	6620
OC[C@H]1NC[C@H](O)[C@@H](O)[C@@H]1O	0.965 (inactive)	0.787	5000	5180
CCCCCC(=O)/C=C/C=O	1.01 (inactive)	1.61	5770	5720
CCCCC/C=C\C/C=C\C/C=C\C/C=C\CCCC(=O)OCc1ccsc1	0.989 (inactive)	1.02	6270	6340
CCCCCCCCCCCCCCCCCCCCCCCC(=O)NCCS(=O)(=O)O	0.987 (inactive)	0.331	5520	5600
Nc1nc2c([nH]c(=O)n2[C@@H]2O[C@H](CO)[C@@H](O)[C@H]2O)c(=O)[nH]1	1.03 (inactive)	0.878	5770	5600
CCCCC[C@H](O)/C=C/[C@@H]1[C@H]2C[C@H](CCCCC(=O)O)O[C@H]2C[C@H]1O	0.999 (inactive)	1.41	6310	6310
COc1ccc(C[C@H](N)C(=O)N[C@H]2[C@@H](O)[C@H](n3cnc4c(N(C)C)ncnc43)O[C@@H]2O)cc1	0.887 (inactive)	1.17	1130	1270
COc1c(O)c2c(=O)cc(OC)c3c4c(OC)cc(=O)c5c(O)c(OC)c(C[C@@H](C)OC(=O)c6ccccc6)c(c(c1C[C@@H](C)OC(=O)Oc1ccc(O)cc1)c23)c54	0.961 (inactive)	0.723	2210	2300
CCCCC/C=C\C=C\CCCCCCCCC(=O)O	1.07 (inactive)	1.02	5840	5480
CCCCCCCC/C=C\CCCCCCCCOCCOP(=O)([O-])OCC[N+](C)(C)C	0.927 (inactive)	0.887	5510	5950
COc1cc2c3cc1Oc1c(OC)c(OC)cc4c1[C@@H](Cc1ccc(OC(=O)c5ccc([N+](=O)[O-])cc5)c(c1)Oc1ccc(cc1)C[C@@H]3N(C)CC2)N(C)CC4	1.06 (inactive)	0.897	2050	1940
COC(=O)[C@H](Cc1ccccc1)NC(=O)/C=C/c1ccc(O)cc1	1 (inactive)	0.674	6500	6490
CCCCC[C@H](O)/C=C/[C@H]1C2CC(CO2)[C@@H]1CCCCCCC(=O)O (stereo not given in full)	0.941 (inactive)	0.43	5850	6210
CCCCC/C=C/C=C1/C(=O)C[C@H](O)[C@@H]1C/C=C\CCCC(=O)O	1.04 (inactive)	1.03	6090	5880
CC/C=C\C/C=C\C/C=C\CCCCCCCC(=O)OCC	0.898 (inactive)	0.639	5180	5770
C#CCOc1ccccc1CCCCCC(=O)O	1.11 (inactive)	0.728	5930	5330
CCCCNC(=O)NS(=O)(=O)c1ccc(CO)cc1	1.05 (inactive)	0.775	5120	4890
